# From PubChem BioAssay AID624417 (National Center for Advancing Translational Sciences (NCATS), 2012)
# The whole screen tested about 410,000 compounds, of which about 6,400 (1.6%) were called active. Another 20% or so got no clear call; they are omitted. The sample holds actives, similar compounds and a random draw of the others, so the mix is not that of the screen. Unmarked numbers belong to inactive results. Calls follow the shape of the dose curve; as a rule, active = well fitted inhibition curve with a large enough effect; inconclusive = small, poorly fitted or top-dose-only effect; inactive = no such curve, though single readings can be large or run the other way.
# Target: Glucagon-like peptide 1 receptor (Homo sapiens) (UniProt P43220)
# Sequence (P43220 whole entry, looked up): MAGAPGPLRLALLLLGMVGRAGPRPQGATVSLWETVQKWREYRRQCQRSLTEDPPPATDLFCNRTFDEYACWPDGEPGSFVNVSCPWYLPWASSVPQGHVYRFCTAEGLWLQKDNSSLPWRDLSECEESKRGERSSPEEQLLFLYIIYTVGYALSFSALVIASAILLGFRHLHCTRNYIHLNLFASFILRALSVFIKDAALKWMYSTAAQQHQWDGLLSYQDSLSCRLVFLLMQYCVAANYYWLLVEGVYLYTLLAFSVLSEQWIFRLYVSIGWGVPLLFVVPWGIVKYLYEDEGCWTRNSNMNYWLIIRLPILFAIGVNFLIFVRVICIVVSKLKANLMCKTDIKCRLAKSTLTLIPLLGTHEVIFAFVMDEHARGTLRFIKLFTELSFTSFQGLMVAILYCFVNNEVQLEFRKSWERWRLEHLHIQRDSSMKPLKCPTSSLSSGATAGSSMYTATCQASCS
# Assay: qHTS of GLP-1 Receptor Inverse Agonists (Inhibition Mode); also: nearly all actives have a fitted effect of over 55% in size
# Conditions: HEK293 GLP-1R CRE-luciferase, luminescence, 24 h, GLP-1R form is constitutively active; series mostly up to 38.3 µM; activity change, negative = inhibition: at the top concentration
# Excerpt: The overall goal of this project was to develop a novel assay for discovering small molecule ligands for class B1 G protein-coupled receptors (GPCRs). Very few agonists (or inverse agonists in inhibition mode) with generally weak activity for this entire group of physiologically important receptors are known to date. To establish proof-of-principle that this critical bottleneck can be overcome with a suitable screening approach, our studies focused on the class B1 receptor for glucagon-like peptide-1 (GLP-1R), a potential therapeutic target for diabetes and neurodegenerative disease. The assay was developed using a cell-based functional readout. Toward this goal, stably transfected HEK293 cell clones were established that co-express (i) a cAMP-responsive luciferase reporter gene, and (ii) constitutively active GLP-1R that upon ligand interaction inhibit (inverse agonists) the luciferase activity. In addition, two control cell lines were developed: (i) one that express only the cAMP-responsive reporter gene to enable initial exclusion of GLP-1R independent effects of candidate probes; and (ii) one with the reported gene cloned with another constitutively active orphan receptor GPR119 to enable exclusion of GLP-1R independent inhibitor effects of candidate inverse agonists. To that end, this assay was optimized for 1536-well format and screened against the MLSMR. […] NIH Molecular Libraries Probe Production Network [MLPCN] NIH Chemical Genomics Center [NCGC] Grant: NS064851 PI Name: Martin Beinborn, Tufts Medical Center
# Six ul of cell suspension (200 cells/uL in DMEM + 10% Nu serum + 1% pen-strep) is dispensed in a white solid 1536-well plate. The plates are incubated for 12 hours at 37 deg C at 5% CO2 followed by addition of 23 nL compounds. After 24 hr incubation at 37 deg C and 5% CO2, 3 uL of luciferase assay detection reagent is added. A luminescence read is obtained on the PerkinElmer Viewlux after 12 min incubation at room temperature.
# % is scaled to controls: 0 for no effect and ±100 for the full control effect; potency is read from the fitted curve at half-maximal effect.
SMILES,"activity change, negative = inhibition [%]",Potency
N#CC1(Nc2ccc3c4c(cccc24)CC3)CCCCC1,-13.8,–
CC(=O)NCCNC(=O)c1cc(-c2cccc3ccccc23)nc2ccccc12,14,–
O=c1c2cc(Br)ccc2nc(-c2cccc(Cl)c2)n1O,-27.4,–
CCC(=O)N1CCCC1(C)C(=O)Nc1ccc2c(c1)CCN2C(C)=O (centres undefined),20.5,–
COc1cccc(NC(=O)[C@H](Cc2c[nH]c3ccccc23)NC(=O)[C@@H]2Cc3ccccc3CN2)c1,–,3.98 µM (active)
Cc1cccn2c(=O)c3cc(C(=O)NCC4CCCO4)c(=N)n(Cc4ccc(F)cc4)c3nc12 (centres undefined),85.4,–
O=C(Nc1nc2c(s1)CCCC2)c1ccccc1F,–,4.47 µM (active)
Nc1ncnc2c1ncn2[C@@H]1O[C@H](C(=O)NCC(F)(F)F)[C@@H](O)[C@H]1O,25.4,–
Cc1ccccc1NC(=O)Cc1nc(COC(=O)CNC(=O)c2ccc(Cl)cc2Cl)cs1,4.36,–
N#Cc1cccc(NC(=O)c2cc(C3CCCCN3C(=O)CCc3ccccc3)on2)c1 (centres undefined),-20.6,–
CN(C)S(=O)(=O)N1CCC(Oc2cccc(C(=O)NCCCC3CCCC3)c2)CC1,–,10 µM (active)
Cc1ccc(C(O)c2ncc(-c3ccccc3F)[nH]2)cc1F (centres undefined),19.2,–
Cc1ccccc1S(=O)(=O)N1[C@@H](c2cccc(Cl)c2)C(C(=O)OC(C)(C)C)=CC[C@H]1c1ccc(Cl)cc1,26,–
C[C@@H]1Cn2cnc(C(=O)Nc3ccc(CNC(=O)OC(C)(C)C)cc3)c2C(=O)N1,10.1,–
O=C(OCc1cc(=O)n2ccsc2n1)C1(c2ccc(Cl)cc2)CC1,38.1,–
C[N+](C)(C)CCNC(=O)c1c[nH]c2ccccc12,15.7,–
S=C(Nc1ccc(Cl)cc1Cl)N1CCCC1,7.41,–
c1ccc(CCc2nc(-c3ccncc3)no2)cc1,2.26,–
CCN1C[C@@H]2[C@@H]3C(=O)N(Cc4ccccc4)C(=O)[C@@H]3[C@](C)(C1=O)N2C(=O)c1ccc(C(C)(C)C)cc1,1.29,–
O=C(NCCC1CCCCN1S(=O)(=O)c1ccc(F)cc1)C(=O)NC1CC1 (centres undefined),-11.8,–
O=C(c1cc2sccc2n1Cc1ccc(F)cc1)N1CCc2ccccc21,–,5.01 µM (active)
CC1=C(C(=O)N2CCOCC2)CC(CC(=O)NCc2cccc3ccccc23)C(=O)N1CCC1=CCCCC1 (centres undefined),-26.4,–
CC1(C)C(C=C(Cl)Cl)C1C(=O)N(Cc1ccc(Cl)cc1)C1CCS(=O)(=O)C1 (centres undefined),–,8.91 µM (active)
O=C(OCc1ccccc1)N1CCC2CC1c1cc(N3CCN(S(=O)(=O)c4cc(Cl)cc(Cl)c4)CC3)ccc12 (centres undefined),-0.327,–
O=C(C1CCN(S(=O)(=O)c2ccc(Br)s2)CC1)N1CCN(C2CCCCC2)CC1,–,10 µM (active)

SMILES,"activity change, negative = inhibition [%]",Potency
Cc1cc2oc(C(=O)N(Cc3ccc(Cl)cc3)Cc3ccco3)c(C)c2cc1Cl,6.07,–
Cc1ccc(F)c(S(=O)(=O)NC(=O)C2(C)CCN2C(=O)CCc2cccs2)c1 (centres undefined),-4.2,–
CC(C)(C)c1ccc(CN2C(=O)c3ccccc3S2(=O)=O)cc1,–,10 µM (active)
Cc1ccc(/C=C2\SC(=S)N(CCC(=O)Nc3ccc(O)cc3)C2=O)cc1,-7.25,–
CCCCn1c(CCCNC(=O)CC)nc2ccccc21,8.25,–
CC(=O)Nc1cnc(-c2ccc(O)cc2C)cn1,18.2,–
COc1ccc(CN2CCn3ncc(C(=O)Nc4ccc(Cl)cc4Cl)c3C2=O)cc1,-16.2,–
O=C(C[C@H]1CC[C@@H](NC(=O)c2ccncc2)[C@@H](CO)O1)NCC1CC1,19.3,–
C=CCn1c2c(c3ccccc31)CCC2,-1.11,–
CC1(C(=O)NS(=O)(=O)c2ccccc2)CCN1C(=O)C1CCCCC1 (centres undefined),-3.17,–
O=c1[nH]n(-c2ccc([N+](=O)[O-])cc2)c(=O)c2ccccc12,–,5.01 µM (active)
O=C(c1ccc(CS(=O)Cc2ccccc2Cl)o1)N1CCN(c2ccccc2)CC1 (centres undefined),-1.8,–
O=C(C1CCN(S(=O)(=O)c2cccs2)CC1)N1CCCCCC1,0,–
COc1cc(C(O)c2nc(-c3cnn(C)c3)cs2)ccc1F (centres undefined),-19.5,–
COc1cnn(-c2ccc([N+](=O)[O-])cc2)c(=O)c1Cl,16,–
CN(C)CCCNC(=S)N1CCC(c2nc3ccccc3[nH]2)CC1,14.6,–
O=C(NCCCN1CCOCC1)c1cc(-c2ccc(Cl)cc2)on1,0,–
CC1CC(C)(C)n2c(O)c(N=NC(N)=S)c3cccc1c32 (centres undefined),–,5.01 µM (active)
COc1cccc(NC(=O)N(C)C[C@@H]2Oc3ncc(Br)cc3C(=O)N([C@@H](C)CO)C[C@H]2C)c1,0.452,–
CCN(CC)C(=O)C1=C(C)N(Cc2ccc(F)cc2)C(=O)C(CC(=O)NC2CCCC2)C1 (centres undefined),1.9,–
O=C(NCc1cccc(C(F)(F)F)c1)c1ccc2sc(COCCO)nc2c1,-3.62,–
Cc1ccc(S(=O)(=O)N(CCc2ccccc2)c2ccc3c(c2)C2CC3CCN2C(=O)OCc2ccccc2)cc1 (centres undefined),18.9,–
Cc1ccc(NC(=S)N(CCCN2CCCC2)Cc2cccn2Cc2ccc(Cl)cc2)cc1,–,2.24 µM (active)
CCc1cccc(C)c1NS(=O)(=O)c1ccc(-c2cc(C)no2)s1,-48,–
